# Results from PubChem BioAssay (NCI).
# The panel holds about 83,000 compounds, 20% with a hit somewhere; the sample as a whole holds those more often.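 Cell lines were cultured in 96-well plates, exposed to a single compound concentration, and assessed for percent growth 48 hours later.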 Values without a mark were called inactive. Activity calls are given as the source filed them. The calls were made as follows: active = growth percent below 10; inactive = the rest.
# How the values were obtained:
# Assay in all cases: NCI-60 one-dose screen, 48 h (100 = growth as untreated, 0 = no growth, -100 = all killed)
# Conditions in all cases: 10 µM unless noted
# HCT-15 colon = system: HCT-15 colon
# HT29 colon = system: HT29 colon
# SNB-75 CNS = system: SNB-75 CNS
# SNB-19 CNS = system: SNB-19 CNS
# U251 CNS = system: U251 CNS
# PC-3 prostate = system: PC-3 prostate
# SK-MEL-5 melanoma = system: SK-MEL-5 melanoma
# UACC-62 melanoma = system: UACC-62 melanoma
# LOX IMVI melanoma = system: LOX IMVI melanoma
# SK-MEL-28 melanoma = system: SK-MEL-28 melanoma
SMILES,growth (HCT-15 colon),growth (HT29 colon),growth (SNB-75 CNS),growth (SNB-19 CNS),growth (U251 CNS),growth (PC-3 prostate),growth (SK-MEL-5 melanoma),growth (UACC-62 melanoma),growth (LOX IMVI melanoma),growth (SK-MEL-28 melanoma)
Cc1cc2c(O)c(-c3cccc(Cl)c3)c3sc(=O)oc3c2cc1C,43.2%,111%,36.1%,45.4%,21.9%,60.9%,18.9%,27%,45.1%,52.2%
Cc1nn(-c2ccccc2)c(Oc2ccccn2)c1-c1nc2ccccc2s1,91.4%,92.6%,97%,100%,97.8%,91%,84.4%,91.4%,97.3%,106%
N=C(N)c1ccc(-c2ccc(-c3cc(Cl)cc(Cl)c3)o2)o1,-89.3% (active),-81.1% (active),-68.9% (active),-64.9% (active),-89.9% (active),-25.8% (active),16.2%,-81% (active),-83.6% (active),-80.2% (active)
CCCCN1C(=O)/C(=c2\sc3n(c2=O)C2C(NN=3)N(CC)C(=O)N2CC)c2ccccc21 (stereo not given),8.29% (active),0.704% (active),-17.6% (active),25%,5.8% (active),20.7%,29.2%,18.9%,20.1%,48.1%
Cn1c(O)c(C=NCCN=Cc2c(O)n(C)c(=O)n(C)c2=O)c(=O)n(C)c1=O,107%,97.1%,88.3%,97.6%,102%,90.4%,98.7%,84.1%,93.2%,109%
Cn1cc(-c2nc(-c3c[nH]c4ccncc34)cs2)c2ccccc21,-21.6% (active),0.469% (active),91%,88.4%,-43.8% (active),61.5%,55.2%,94.6%,-78% (active),-79.8% (active)
CC(=O)c1cc(O)c2ccccc2c1O,98.9%,111%,70.7%,100%,98.2%,85.7%,86.4%,101%,78.5%,137%
CC1=C(CCC(C)N(C)Cc2ccc(OCCCN3CCCC3)cc2)C(C)(C)CCC1 (stereo not given),-14% (active),-12% (active),63.1%,41.8%,-11.9% (active),31.8%,-93.7% (active),-63.9% (active),-81.4% (active),-80.6% (active)
Brc1c2c(c(Br)c3ccccc13)CCCC2,112%,85.2%,97.8%,96.4%,91.2%,93.6%,98.3%,84.9%,100%,101%
Cn1c(=O)c2c(nc(NC3=NS(=O)(=O)c4ccccc43)n2CC(=O)N2CCc3ccccc32)n(C)c1=O,101%,101%,94.9%,101%,101%,104%,101%,97.6%,91.2%,105%
Cc1oc(-c2ccc(Cl)cc2)nc1/C=C/C(=O)c1ccccc1,97.5%,107%,93.2%,97.6%,97.5%,93.6%,99%,87.5%,99.6%,105%
COc1cc(-c2nc3cc(Cl)c(Cl)cc3[nH]2)ccc1OCC(=O)N=Nc1c(O)[nH]c2ccc([N+](=O)[O-])cc12,103%,110%,92.7%,43.9%,22%,56.5%,85.1%,95.2%,78.7%,82%
CCn1c(=S)sc2c(Nc3ccc(F)cc3)nc(-c3cccnc3)nc21,88.2%,41.6%,13.7%,78.9%,34.3%,56%,87.7%,56.7%,69.5%,86.2%
Cc1ccc(-c2cc(-c3ccc(Cl)cc3)nc(NC(=O)c3cccnc3)n2)cc1,94.5%,109%,99.8%,94.6%,101%,85.5%,93.6%,76%,95.7%,106%
N#CC1CCc2c(c(-c3cn[nH]c3C(F)(F)F)nc3c(F)cc4[nH]ncc4c23)C1 (stereo not given),86.1%,42.1%,-4.91% (active),32.7%,28.9%,43.6%,6.54% (active),8.91% (active),17.1%,24.9%
